The target of assay [1] is Acetylcholinesterase (Homo sapiens) (UniProt P22303). Kind of assay: Acetylcholinesterase (AChE) small molecule antagonists: colormetric cell-based qHTS assay (AID 1347395). Further: nearly all actives have a fitted effect of over 30% in size. A digest of the protocol:
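Homogeneous whole-cell format. SH-SY5Y cells seeded overnight, dosed with compound (30 min, 37 C, 5% CO2), then given DTNB/acetylthiocholine cocktail for 90 min at 37 C; colorimetric signal.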
(qHTS replaces the single test concentration by a dilution series.)

The target is the same in assay [2]. Kind of assay: Acetylcholinesterase (AChE) small molecule antagonists: enzyme-based qHTS assay (AID 1347397). Further: nearly all actives have a fitted effect of over 55% in size. As to conditions: Potency: AChE enzyme activity inhibition; outcome: AChE enzyme activity inhibition. A digest of the protocol:
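Absorbance-based detection of thiocholine with DTNB served as the read-out. Recombinant human AChE was exposed to compound for 30 min at RT before a 10 min RT incubation with acetylthiocholine.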

For assay [3] the target is unchanged. Briefly: Acetylcholinesterase (AChE) small molecule antagonists: fluorescence cell-based qHTS assay (AID 1347398). Further: nearly all actives have a fitted effect of over 50% in size. Conditions: Potency: AChE activity; outcome: AChE activity. A digest of the protocol: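 Fluorimetric cell-based assay: intact SH-SY5Y cells, 30 min compound preincubation at 37 C, acetylthiocholine substrate with thiol probe Thiolite Green, 40 min RT development, fluorescence 490/520 nm.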

Assay [4] shares this target. Briefly: Acetylcholinesterase (AChE) small molecule antagonists: enzyme-based qHTS assay with human liver microsomes (AID 1347399). Further: nearly all actives have a fitted effect of over 60% in size. Conditions: Potency: qHTS inhibition; outcome: qHTS inhibition. A digest of the protocol: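 Recombinant human AChE (50 mU/mL in the enzyme mix) and human liver microsomes (0.25 mg/mL final) were preincubated with compound and NADPH (0.25 mg/mL final) for 30 min at 37 C. Acetylthiocholine/DTNB was then added; thiocholine was read colorimetrically after 10 min at room temperature.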

The target in another assay is Aromatase (Homo sapiens) (UniProt P11511). Briefly: qHTS assay to identify aromatase inhibitors (AID 743083; active means well fitted curve in the direction sought with a large enough effect in the repeat runs; an effect the other way counts as inactive or inconclusive; further: series mostly up to about 70 µM; nearly all actives have a fitted effect of over 55% in size).
In assay [5] the target is Aryl hydrocarbon receptor (Homo sapiens) (UniProt P35869). Kind of assay: qHTS assay to identify small molecule that activate the aryl hydrocarbon receptor (AhR) signaling pathway (AID 743085; active means well fitted curve in the direction sought with a large enough effect in the repeat runs; an effect the other way counts as inactive or inconclusive; further: potency means the concentration at half of the fitted maximal effect; nearly all actives have a fitted effect of over 15% in size). A digest of the protocol: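 A multiplexed format paired cell viability (CellTiter-Fluor fluorescence) with AhR-dependent luciferase output (ONE-Glo luminescence) in the same wells of HepG2 DRE-luc cells after 24 h compound exposure at 37C.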

Values without a mark were called inactive. Inconclusive results are not listed. Activity calls are given as the source filed them. Unless noted, the call rests on the fitted dose curve.

Acetylcholinesterase (Homo sapiens), sequence (P22303 whole entry, looked up): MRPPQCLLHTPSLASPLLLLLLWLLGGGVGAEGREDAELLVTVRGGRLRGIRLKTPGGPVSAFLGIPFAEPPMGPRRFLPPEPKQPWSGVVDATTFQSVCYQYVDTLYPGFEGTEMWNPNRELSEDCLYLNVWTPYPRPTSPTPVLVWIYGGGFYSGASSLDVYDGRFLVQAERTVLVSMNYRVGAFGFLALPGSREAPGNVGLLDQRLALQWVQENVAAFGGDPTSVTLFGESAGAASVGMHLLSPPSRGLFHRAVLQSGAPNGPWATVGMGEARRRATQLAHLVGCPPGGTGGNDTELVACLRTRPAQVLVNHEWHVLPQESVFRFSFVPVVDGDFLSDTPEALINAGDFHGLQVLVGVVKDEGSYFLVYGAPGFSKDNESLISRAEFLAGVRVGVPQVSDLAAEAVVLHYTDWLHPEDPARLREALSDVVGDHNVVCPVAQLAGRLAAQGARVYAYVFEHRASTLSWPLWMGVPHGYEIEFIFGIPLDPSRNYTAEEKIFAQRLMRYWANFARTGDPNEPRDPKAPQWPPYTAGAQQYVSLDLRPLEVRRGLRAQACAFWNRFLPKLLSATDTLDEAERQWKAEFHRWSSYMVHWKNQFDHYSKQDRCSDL
Aromatase (Homo sapiens), sequence (P11511 whole entry, looked up): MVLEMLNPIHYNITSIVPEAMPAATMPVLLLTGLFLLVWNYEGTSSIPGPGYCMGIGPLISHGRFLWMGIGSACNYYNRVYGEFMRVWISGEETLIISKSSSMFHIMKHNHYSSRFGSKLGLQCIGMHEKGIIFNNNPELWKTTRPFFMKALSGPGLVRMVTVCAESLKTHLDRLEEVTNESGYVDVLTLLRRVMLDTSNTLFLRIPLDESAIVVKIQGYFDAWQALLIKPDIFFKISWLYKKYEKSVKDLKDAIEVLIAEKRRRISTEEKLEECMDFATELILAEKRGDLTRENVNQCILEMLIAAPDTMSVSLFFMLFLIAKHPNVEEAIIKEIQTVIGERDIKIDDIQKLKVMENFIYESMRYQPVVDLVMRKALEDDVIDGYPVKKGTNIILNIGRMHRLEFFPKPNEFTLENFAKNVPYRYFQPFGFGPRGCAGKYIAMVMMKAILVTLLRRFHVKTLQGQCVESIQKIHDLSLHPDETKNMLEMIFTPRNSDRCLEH
Aryl hydrocarbon receptor (Homo sapiens), sequence (P35869 whole entry, looked up): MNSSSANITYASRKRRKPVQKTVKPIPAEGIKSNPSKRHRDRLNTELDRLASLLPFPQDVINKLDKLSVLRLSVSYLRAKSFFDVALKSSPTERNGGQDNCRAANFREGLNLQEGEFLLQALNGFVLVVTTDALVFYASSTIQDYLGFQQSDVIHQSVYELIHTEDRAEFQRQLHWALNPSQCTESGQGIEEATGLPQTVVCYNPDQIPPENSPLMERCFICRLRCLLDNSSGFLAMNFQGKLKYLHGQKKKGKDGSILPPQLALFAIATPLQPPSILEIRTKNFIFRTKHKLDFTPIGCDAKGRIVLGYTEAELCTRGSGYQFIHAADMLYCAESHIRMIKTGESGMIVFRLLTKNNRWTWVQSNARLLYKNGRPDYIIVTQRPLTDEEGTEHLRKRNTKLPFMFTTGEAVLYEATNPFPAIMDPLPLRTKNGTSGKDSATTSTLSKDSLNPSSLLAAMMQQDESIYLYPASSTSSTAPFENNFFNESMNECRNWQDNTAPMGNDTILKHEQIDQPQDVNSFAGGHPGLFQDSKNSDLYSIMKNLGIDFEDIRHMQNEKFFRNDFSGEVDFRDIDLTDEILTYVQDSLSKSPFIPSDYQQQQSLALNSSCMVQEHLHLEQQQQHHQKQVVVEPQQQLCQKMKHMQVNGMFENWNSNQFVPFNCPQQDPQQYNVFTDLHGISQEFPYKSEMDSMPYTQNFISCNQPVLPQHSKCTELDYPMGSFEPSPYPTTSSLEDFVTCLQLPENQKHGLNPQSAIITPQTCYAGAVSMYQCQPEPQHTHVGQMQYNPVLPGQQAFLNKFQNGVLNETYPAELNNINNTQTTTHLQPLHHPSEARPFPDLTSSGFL

Turning to `c1ccc2c(c1)CCC2`, the Potency entry in assay [1], in assay [2], in assay [3] and in assay [4] was “inactive” each time.
Consider `CCCC1C(CC)=CC(CC)=CN1c1ccccc1` (stereo not given), for which the Potency result in assay [1], in assay [2], in assay [3] and in assay [4] was “inactive” in each case.
In the case of `OC[C@H]1O[C@@H]2O[C@H]3[C@H](O)[C@@H](O)[C@@H](O[C@H]4[C@H](O)[C@@H](O)[C@@H](O[C@H]5[C@H](O)[C@@H](O)[C@@H](O[C@H]6[C@H](O)[C@@H](O)[C@@H](O[C@H]7[C@H](O)[C@@H](O)[C@@H](O[C@H]8[C@H](O)[C@@H](O)[C@@H](O[C@H]1[C@H](O)[C@H]2O)O[C@@H]8CO)O[C@@H]7CO)O[C@@H]6CO)O[C@@H]5CO)O[C@@H]4CO)O[C@@H]3CO`, the Potency entry in assay [1], in assay [2], in assay [3] and in assay [4] was “inactive” each time.
Turning to `CC(C)CCO`, the Potency result in assay [1], in assay [2], in assay [3] and in assay [4] was “inactive” each time.
As to `O=C(c1ccc(O)cc1)c1ccc(Cl)cc1`, the Potency result in assay [1], in assay [2], in assay [3] and in assay [4] was “inactive” each time.
As to `CCOC(=O)c1ccccc1C`, the Potency result in assay [1], in assay [2], in assay [3] and in assay [4] was “inactive” throughout.
Turning to `CCc1cccc(CC)c1N(COC)C(=O)CS(=O)(=O)O`, the Potency entry in assay [1], in assay [2], in assay [3] and in assay [4] was “inactive” in each case.
As for `CC(CC=O)c1ccccc1` (stereo not given), the Potency entry in assay [1], in assay [2], in assay [3] and in assay [4] was “inactive” in each case.
Take `CCCCCCCC=O`: the Potency entry in assay [1], in assay [2], in assay [3] and in assay [4] was “inactive” in each case.
With `Cc1ccc(C(C)C)cc2c(C)ccc1-2`, the Potency entry in assay [1], in assay [2], in assay [3] and in assay [4] was “inactive” throughout.
As for `NC(=O)CC[C@@H]1NC(=O)[C@H](Cc2ccccc2)NC(=O)[C@H](Cc2ccc(O)cc2)NC(=O)CCSSC[C@@H](C(=O)N2CCC[C@H]2C(=O)N[C@@H](CCCN=C(N)N)C(=O)NCC(N)=O)NC(=O)[C@H](CC(N)=O)NC1=O`, the Potency result in assay [1], in assay [2], in assay [3] and in assay [4] was “inactive” each time.
For `COc1ccccc1/C=C/C=O`, the Potency result in assay [1], in assay [2], in assay [3] and in assay [4] was “inactive” in each case.
Regarding `CC(=O)OCC(=O)[C@@]1(O)CC[C@H]2[C@@H]3CCC4=CC(=O)C=C[C@]4(C)[C@H]3[C@@H](O)C[C@@]21C`, the Potency result in assay [1], in assay [2], in assay [3] and in assay [4] was “inactive” in each case.
For the molecule `CC(C(=O)O)c1ccc2c(c1)CC(=O)c1ccccc1S2` (stereo not given), the Potency entry in assay [1], in assay [2], in assay [3] and in assay [4] was “inactive” each time.
As for `CCC(C)C1N=C(C)C(C)S1` (stereo not given), the Potency entry in assay [1], in assay [2], in assay [3] and in assay [4] was “inactive” each time.
In the case of `CCOc1ccccc1C(N)=O`, the Potency result in assay [1], in assay [2], in assay [3] and in assay [4] was “inactive” each time.
`NCCNCCO`: the Potency entry in assay [1], in assay [2], in assay [3] and in assay [4] was “inactive” each time.
Take `Cc1ncc(CO)c(C=O)c1O`: the Potency entry in assay [1], in assay [2], in assay [3] and in assay [4] was “inactive” in each case.
`C[C@H]1C[C@@H]2[C@H]([C@@H](O)C[C@@]3(C)[C@H]2CC[C@]3(O)C(=O)CO)[C@@]2(C)C=CC(=O)C=C12`: the Potency result in assay [1], in assay [2], in assay [3] and in assay [4] was “inactive” throughout.
For the molecule `CO[C@@]1(NC(=O)C(C(=O)O)c2ccc(O)cc2)C(=O)N2C(C(=O)O)=C(CSc3nnnn3C)CO[C@@H]21` (stereo not given in full), the Potency entry in assay [1], in assay [2], in assay [3] and in assay [4] was “inactive” each time.
Take `O=C(O)C(S)C(S)C(=O)O` (stereo not given): the Potency result in assay [1], in assay [2], in assay [3] and in assay [4] was “inactive” throughout.
On to `CC(COCCO)OCCO` (stereo not given), for which the Potency entry in assay [1], in assay [2], in assay [3] and in assay [4] was “inactive” in each case.
With `O=C(O)CCSSCCC(=O)O`, the Potency entry in assay [1], in assay [2], in assay [3] and in assay [4] was “inactive” throughout.
In the case of `COc1ccc(OC(F)(F)F)cc1CN[C@H]1CCCN[C@H]1c1ccccc1`, the Potency entry in assay [1], in assay [2], in assay [3] and in assay [4] was “inactive” throughout.
In the case of `O=C(O)c1ccccc1Cl`, the Potency result in assay [1], in assay [2], in assay [3] and in assay [4] was “inactive” throughout.
On to `O=C(O)CNC(=O)c1ccc(CO)o1`, for which the Potency entry in assay [1], in assay [2], in assay [3] and in assay [4] was “inactive” each time.
As to `C=C1CC[C@H](O)C/C1=C\C=C1/CCC[C@]2(C)[C@@H]([C@H](C)CCCC(C)C)CC[C@@H]12`, the Potency entry in assay [1], in assay [2] and in assay [4] was “inactive” each time.
Regarding `Nc1ccc2c3c(cccc13)-c1ccccc1-2`, the Potency result (with Aromatase (Homo sapiens); in assay [1]; in assay [2]; in assay [3]; in assay [4]) was “inactive” in each case. The Potency in assay [5] is 21.9 µM (active).
As to `C[C@]12CC[C@@H]3c4ccc(O)cc4C[C@@H](CCCCCCCCCS(=O)CCCC(F)(F)C(F)(F)F)[C@H]3[C@@H]1CC[C@@H]2O` (stereo not given in full), the Potency result in assay [1], in assay [2] and in assay [4] was “inactive” each time.
As to `CNC(=O)c1c(I)c(NC(=O)CCCCC(=O)Nc2c(I)c(C(=O)O)c(I)c(C(=O)NC)c2I)c(I)c(C(=O)O)c1I`, the Potency result in assay [1], in assay [2], in assay [3] and in assay [4] was “inactive” in each case.
